The assay deals with VDR:RXRa (NR concentration 270 nM, RXRa partner concentration 90 nM). The assay can be described thus: PBM binding z-score (relative to random genomic background probes); higher = stronger binding; sequences stand for … in GC…GCGATTGACAGCGTAGAATGAAGG
The method, then: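 Protein-binding microarray (Agilent 4x180K custom design, double-stranded 60-nt probes: 5' GC cap, 34-nt variable region, 24-nt constant primer region; full probe sequence given). Purified or IVT nuclear receptor:RXRα heterodimers (3:1 NR:RXRα, mostly 270:90 nM) or homodimers were incubated for 1 h in PBS with 2% milk and no ligand, then detected with Alexa488 antibodies. Fluorescence from o1-orientation probes (~5 replicates averaged) was converted to z-scores against 500 random hg19 background probes. Variable regions are seed direct-repeat (DR0–DR5) sites, all their single-nucleotide variants and half-site ablations.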
In turn, GGAACGAGGGCGTTCGAGTTGATAGCATGGCGAT showed a PBM binding z-score of 2.22. The same measure for TCTATAAGTTGAAGGGCAACCGACGAGTCCGTTT: 1.07; for GCGACTGGGGCAAAGCTGGTTACCATAAGGTTGG: -0.475; for TTACCAAGGTGAGCTGAGGTTGTTGATCCAACTC: 0.678.

CGTCCAAGGTCAACGGTCAGTGAAGAGATGACGG displayed a PBM binding z-score of 4.18.

Regarding CCGAGTAGGTTATTGGGCATTCAGGCAACGGTGA, the PBM binding z-score was -0.494. The same measure for CAAACTAGGTCAAAGGTCATAGTCGAGCCAACCA: 6.71; for GTACCAAGGTGAAGAGGTCGTTGATGAGTAGGCG: 2.71; for TAGCCTAGGTCAGGGGCCAGTATACCACGCGAAC: 0.706. For the sequence AGTCAAAGTTCCCTAGGTAACGTAAGATTCAGCT, the PBM binding z-score was -0.251. The same measure for CAAACTAGGTCAAAGATCAAAGTCGAGCCAACCA: 2.52; for AATAGTTGGTCAGCTGAGGTCACACACAATTCGG: 4.69; for CGTCCAAGGTCAAAGATCAGTGAAGAGATGACGG: 4.44. The same measure for ATCTCTAGGCAAAGTTCAGTGAAAGATCGATAGA: 1.06.

On to CCTGGGAGGACAGAAGGTCAGAGCTGTCCGCTTT, for which the PBM binding z-score is 1.04. The same measure for ATCTCTAGGAAAAGATAGTTCAGTGAATGCAAAT: 0.581. The same measure for GCAGACATGTGAAACGCAGGTAACTCAGGGTGGC: -0.478; for CCTACTGGGCCATCAGGTCATAGATATCAACGTT: 1.25. The same measure for TCGAGCAGGCCAGAGGGTCACTCAAGAGGTACGG: 1.48; for GGAACGAGGGCAAAGTTGATAACATCTGTCGACG: 1.68; for TCTTGTAGATCAATAGAGATTAAGAAAGTGCGCT: 0.285.

CCTACTGGTCCACGAAAGGTCATTGATTCAGTGA had a PBM binding z-score of 4.24. The same measure for ATCTAAAGGTCGTGAGGTGAGTATACAGAAAGGC: 3.73; for CTCGAAAGGTCGGTTAAGGTGAGTATACGGATAA: 2.03. The same measure for TCGTATAGGTAAATGCTAGGTGAAAGTCCGATCT: 0.443; for ACTAGCATGCCAAGGGTCACTCAAGATTAGTCCG: 2.93; for CGTCCAAGGTCAAGGTCAGTGAAAGAGACTCGAA: 4.7.

Consider ACTAGCAGGCCAATTTTGGGTCACTCAAACAAAG, for which the PBM binding z-score amounted to 0.456. In the case of CGTCCTAGGTCATAGGAGGTCAGTGAAGACAGAT, the PBM binding z-score was found to be 5.59. The same measure for CGTGCTAGGTCAATGGTCAGCTAAAGCAGCTCGC: 0.97; for CTAGACAGGTGAGAAGGTAACTCAGCCTCGATTA: -0.342. The same measure for AGAATGAGGTTAAGATCAGGGACACAGAATACAT: 1.93; for CAAACTAGGTCGCGAAAGGTCAAAGTCGAATGAC: 5.94; for CCTAACAGGCCAATCTGGGTCACTCAAGGCTTGA: 1.04. The same measure for GCGACCGGGGCAAAGCAGGTTACCATAAGGTTGG: 0.7. Take GCATATAGGCAATACAAGGTGAAAGTCCGATTGT: the PBM binding z-score was found to be 0.0245.

TCATATAGGTAAAAGGTGATAGTCGGTGTGGTAA: the PBM binding z-score came out at 1.13. The same measure for CCGACTGGGACAAAGGTTACCATACTCAGTACGA: 1.14; for AGTCAAAGTTCCGGACGAGGTAACGTAAAGCACG: -0.357; for GCTTTCGGGTCAAAGGTTATAGCATGAATAGAAT: 5.79.

(Values after the supplement of paper PMC6555819.)
